# Molecular target: PUM1 PUF domain R4-GWP (Homo sapiens, UniProt Q14671 828-1176, N971G;H972W;Q975P)
# Test: yeast three-hybrid, YBZ-1, SC-Leu-His + 0.5 mM 3-AT, 4 days
# Details: tags: N-Gal4 AD-HA kept; label: inside an RPR1-promoter hybrid RNA with tandem MS2 sites; ssRNA
# Summary of the method: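 Matching RNA elements and Pumilio-1 PUF domain libraries, randomized at the three base-contacting residues of every repeat, were co-expressed from a centromeric plasmid in strain YBZ-1 (LexA–MS2 coat fusion, HIS3 reporter). The repeat regions were PCR-amplified and Illumina-sequenced from cells grown four days on SC-Leu (input) or SC-Leu-His + 0.5 mM 3-AT (selection). The interaction score is the log change in variant frequency from input to selection. It is computed in log2, with a pseudocount of 1 for absent variants.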
row,Sequence,binding signal
1,GGCUAGAACUAGUGGAUCCCCCGGCGCCCGGCGGCUCGAGCCCGGGUAAGUGUACAUAGUCUGCAUGCCGCCGGGCGCCAUGCCUGCAGGUCGACUCUAGAAAACAUG,7 log2 enrichment (interaction score)
2,GGCUAGAACUAGUGGAUCCCCCGGCGCCCGGCGGCUCGAGCCCGGGUAAGUGUAUAUAGUCUGCAUGCCGCCGGGCGCCAUGCCUGCAGGUCGACUCUAGAAAACAUG,7.78 log2 enrichment (interaction score)
3,GGCUAGAACUAGUGGAUCCCCCGGCGCCCGGCGGCUCGAGCCCGGGUAAGUGUAAAUAGUCUGCAUGCCGCCGGGCGCCAUGCCUGCAGGUCGACUCUAGAAAACAUG,6.31 log2 enrichment (interaction score)

# From PMC8384837, “Expanding the binding specificity for RNA recognition by a PUF domain”
